High-throughput results (PubChem BioAssay)
A selection: hits, their analogues and other compounds. The true share with any hit is near 4.8%.
SMARCA2 act: increases SMARCA2 function in MMTV reporter cells; 370,000 tested, 1% active; MG213 cells, MMTV-luciferase reporter, dexamethasone, overnight; activation, % at 9.1 µM; in the data active = activation above about 7.8%;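 note: 0% = vehicle wells and 100% = reference activator wells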
hcDAF12 agonist: H. contortus DAF-12 activation, primary screen; activation, % at 6.8 µM; HEK293 hcDAF-12 lit1-tk-luc reporter, luminescence; 0% DMSO, 100% Δ7-dafachronic acid; 370,000 tested, 1.4% active;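 active = activation above the mean of all tested compounds plus 3 SD, cut at about 5.5% in these data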;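 note: 100% = response to 3 µM Δ7-dafachronic acid high control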
hgDAF12 agonist: agonists of H. glycines DAF-12 nuclear receptor; HEK293 GAL4-hgDAF12 UAS-luciferase reporter, agonist luminescence; normalized to butyrate control; activation, % at 6.8 µM; 370,000 tested, 1.8% active; AID 687014;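 active = activation above a cutoff set at the mean of all screened compounds plus 3 SD, cut at about 10% in these data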;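 note: 0% = DMSO wells and 100% = sodium butyrate wells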
ssDAF-12 act: activates DAF-12 receptor from parasite S. stercoralis; AID 652126; HEK293 ssDAF-12/GRIP1 lit1-tk-luc reporter, luminescence; % of 3 µM dafachronic acid response; 370,000 tested, 1% active; activation, % at 6.8 µM;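 active = activation above the mean over all tested compounds plus 3 SD, cut at about 0.9% in these data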;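 note: 0% = DMSO-only wells and 100% = 3 µM delta7-dafachronic acid wells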
DAX1 inh-1: DAX1 (NR0B1) inhibition, primary screen | HEK293T StAR-luciferase reporter, SF-1/DAX-1 repression relief | inhibition, % at 6.8 µM | 370,000 tested, 1.1% active | AID 652010;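 active = inhibition above the mean over all tested compounds plus 3 SD, cut at about 3.6% in these data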;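 note: 0% = DAX-1 cells with DMSO and 100% = cells lacking DAX-1 with DMSO; higher inhibition means more luminescence from relief of DAX-1 repression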
DAX1 inh-2: NR0B1 (DAX1) inhibition; P51843; HEK293 Gal4-DAX1 luciferase reporter, luminescence; inhibition, % at 6.75 µM; 340,000 tested, 0.99% active; AID 504766;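 active = inhibition above the mean over all tested compounds plus 3 SD, cut at about 4.2% in these data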;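 note: 0% = DAX1-transfected cells with DMSO and 100% = empty-vector control cells with DMSO; inhibition shows as a rise in luminescence from relieved DAX1 repression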
Target sequence (P51843 207-470 limits assumed): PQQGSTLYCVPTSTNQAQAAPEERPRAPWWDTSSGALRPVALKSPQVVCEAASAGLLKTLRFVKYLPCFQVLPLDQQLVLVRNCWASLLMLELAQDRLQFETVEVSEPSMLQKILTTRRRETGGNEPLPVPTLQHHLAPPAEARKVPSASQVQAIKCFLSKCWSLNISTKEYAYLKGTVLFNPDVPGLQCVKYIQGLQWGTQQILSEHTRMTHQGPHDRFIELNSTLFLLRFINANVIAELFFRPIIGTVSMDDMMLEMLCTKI
The depositor's hits bear a star; . = not tested or not shown.

SMILES | SMARCA2 act | hcDAF12 agonist | hgDAF12 agonist | ssDAF-12 act | DAX1 inh-1 | DAX1 inh-2
CC(C)N(C(=O)COC(=O)c1ccccc1C(=O)c1ccc(Cl)c([N+](=O)[O-])c1)C(C)C | 1 | 0 | -1 | -1 | 0 | 1
CCOC(=O)C1=CC[C@H]2c3c(c4ccccc4n3C)C(=O)C1N2Cc1ccccc1 | 2 | 0 | -3 | -1 | 0 | 0
Cc1cc(NCc2ccccc2)n2ncc(-c3ccccc3)c2n1 | 1 | 4 | 9 | 0.9* | 4.1* | 2
CC1=NN(c2ccccc2)C(=O)/C1=C\c1cn(C)c2ccccc12 | 2 | 0 | -1 | -1 | 0 | 0
COc1ccc(NC(=O)COC(=O)c2ccc(Cl)c(S(N)(=O)=O)c2)c([N+](=O)[O-])c1 | -5 | 0 | -5 | -1 | 2 | 5.0*
COC(=O)c1ccc(C2SCC(=O)N2Cc2ccccc2)cc1 (stereo not given) | . | . | . | . | . | 1
CC(=O)Nc1cccc(NC(=O)c2cc3ccccc3o2)c1 | 3 | 2 | 8 | 1 | 2 | 2
Cc1cccc(C2c3[nH]c4ccccc4c3CCN2C(=O)Cc2n[nH]c(C)n2)n1 (stereo not given) | -1 | 3 | 4 | 1.5* | 1 | 1
CCCCn1c(N)c(NCc2ccccc2OC)c(=O)[nH]c1=O | 3 | -3 | 0 | -1 | 0 | -1
O=C(NNC1CCN(Cc2ccccc2)CC1)c1ccccc1 | 5 | -1 | 11* | 0 | 3 | 0
C/C(=N/NC(=O)c1ccc(Br)o1)c1cccs1 | 2 | 1 | 7 | 0 | 3.7* | 1
O=C1CC(N2CCN(c3ccccn3)CC2)C(=O)N1c1ccc(F)cc1 (stereo not given) | -1 | 0 | 1 | 1.7* | 0 | .
O=C(NCCc1ccc(Cl)cc1)c1cccc(NC2=NC3CS(=O)(=O)CC3S2)c1 (stereo not given) | 1 | -1 | -1 | -1 | 0 | 0
COc1cc2c(OC(C)=O)c3c(c(-c4ccc5c(c4)OCO5)c2cc1OC)C(=O)OC3 | -1 | -1 | -7 | -1 | 1 | 1
COc1ccc(/C=N/NC(=S)Nc2c(C)n(C)n(-c3ccccc3)c2=O)cc1OC | -1 | -1 | 0 | -1 | 0 | 5.4*
COc1ccc(CCNC(=O)Cc2ccccc2)cc1OC | 0 | 1 | 1 | -1 | 0 | 5.6*
COC(=O)C1C(O)C(C)C(O)C(C)(O)/C=C\C=C(/C)C(=O)Nc2c(C)c(OC(C)=O)c3c(c2O)C(=O)C(C)=C2OCOC(=C23)/C(C)=C/C(C)(O)C(O)C(C)C1O (stereo not given) | -1 | 1 | -4 | -1 | 0 | -2
C=CCNC(=O)c1cnc2n(c1=O)CCS2 | 7.9* | -3 | 0 | -2 | 0 | 1
COc1ccc(CNC(=O)c2ccccc2NC(=O)C2=C(C)OCCS2)cc1 | -3 | 0 | 0 | -1 | -2 | 0
O=C(COc1ccc(S(=O)(=O)N2CCc3ccccc32)cc1Cl)NCc1ccccn1 | 1 | 0 | 2 | 0.9* | 0 | -1
COc1cc([N+](=O)[O-])ccc1-c1ccc(C(=O)Nc2ccc(NC(C)=O)cc2)o1 | -2 | 1 | 1 | -1 | -1 | 0
N#CCCn1nc(-c2ccccc2)c2ccccc2c1=O | -1 | -1 | -1 | -2 | 0 | 5.0*
CN(CC(=O)NCCc1ccc(F)cc1)Cc1cccs1 | 7.8* | 0 | 7 | -2 | 0 | 0
N#Cc1nc(COc2ccc(Br)cc2)oc1N1CCCC1 | -1 | -1 | 0 | -1 | -1 | 0
C[C@@H]1CN([C@H](C)CO)S(=O)(=O)c2ccc(-c3cccc(C#N)c3)cc2O[C@H]1CN(C)C(=O)Nc1cc(F)ccc1F | 3 | -2 | 1 | -1 | -1 | 2
SMILES | SMARCA2 act | hcDAF12 agonist | hgDAF12 agonist | ssDAF-12 act | DAX1 inh-1 | DAX1 inh-2
CCc1nc2ccc(C(=O)NCCc3c[nH]c4ccccc34)cn2c1N(C)Cc1ccc(N(C)C)cc1 | -7 | 0 | 9 | 0 | -2 | .
COc1ccccc1OCc1nnc(SCC(=O)Nc2ccc(N3CCOCC3)cc2)n1C | 0 | 0 | 7 | -1 | -1 | 4.8*
O=C(NNS(=O)(=O)c1ccc(Cl)cc1Cl)c1cc2ncc(C(F)(F)F)cc2s1 | -1 | 6.0* | 4 | 1 | 0 | -1
Cc1cc(C(=O)Nc2cccc(C(=O)O)c2)oc1C | 4 | 5 | 10* | 0 | 3 | -4
COc1cccc(CC(=O)Nc2nc(-c3cc(OC)ccc3OC)cs2)c1 | -2 | -3 | -4 | -2 | 0 | 0
CCOc1cccc2sc(=NC(=O)CCS(=O)(=O)c3ccccc3)n(CC)c12 | -1 | 0 | 3 | -1 | -3 | 0
CCOC(=O)c1ccc(N/C=C/C(=O)c2ccc(OC)cc2)cc1 | -1 | -1 | 0 | -1 | 1 | 3
Cc1ccc(Nc2ccc(N3CCN(c4ccc([N+](=O)[O-])cc4)CC3)nn2)cc1 | -4 | -1 | -3 | -1 | 0 | 4.5*
CC1CCc2sc(C(=O)NCC(C)(C)N3CCOCC3)cc2C1 (stereo not given) | -3 | -1 | 1 | -1 | -1 | 0
CCN1C(=O)[C@H]2[C@@H](c3ccc(C)cc3)N3C(=O)N(c4ccc(C(F)(F)F)cc4)C(=O)[C@@]3(CC)[C@H]2C1=O | 2 | 3 | 2 | 0 | 0 | 1
COc1ccc(C(=O)Nc2ccc3[nH]ccc3c2)cc1OC | 5 | 1 | 6 | -1 | 2 | 3
COC(=O)CN1C(=O)N(c2ccccc2)C(N(O)C(=O)Nc2ccccc2)C1(C)C (stereo not given) | -2 | -1 | 2 | -1 | 0 | 4.6*
CCC(=O)c1ccc(OCC(=O)Nc2nc(C)cs2)cc1 | 3 | 1 | 12* | 0 | 2 | 3
c1cncc(-c2nc(-c3cccs3)cs2)c1 | 4 | 6.2* | 8 | -1 | 0 | 1
COc1ccc(Nc2oc(-c3ccccc3)nc2C#N)cc1 | 0 | 1 | 10* | -2 | 0 | -1
C/C(=N/NC(=O)c1ccco1)c1cccc(NC(=O)c2ccc(C)s2)c1 | 6 | 5 | 12* | 0 | 2 | 2
O=[n+]1cc(-c2ccc(Cl)cc2)n([O-])c2c1CCCCC2 | 2 | -1 | 2 | 0 | 0 | 1
CCOc1cc(/C=N/n2cnnc2)ccc1O | -1 | 6.5* | 0 | -1 | 0 | 0
CC1CCCC(NC(=O)CSc2ncccc2C(=O)O)C1C (stereo not given) | -1 | 2 | -2 | 1.2* | 0 | 1
O=C(Nc1cc(C(F)(F)F)ccc1F)C1CCCCC1 | . | . | . | . | . | 0
Oc1ccc(Oc2ccc3c(C(F)(F)F)cc(C(F)(F)F)nc3n2)cc1 | -4 | -2 | -1 | -2 | -3 | -3
COC(=O)CSc1ccc2nnc(CCNS(=O)(=O)c3ccccc3)n2n1 | 3 | 0 | -1 | -1 | 0 | 3
CC(=O)c1cccc(NC(=S)NC(=O)c2cccc(C)c2)c1 | 6 | 1 | 13* | -1 | 2 | 0
O=C(/C=C(\Nc1cc(Cl)c(Cl)c(Cl)c1)c1ccccc1)c1ccccc1 | -3 | 5 | 7 | 1.5* | 1 | .
COCCN(Cc1ccccc1)C(=O)c1cccc(S(=O)(=O)N2CCN(c3ccccc3)CC2)c1 | -1 | -2 | -5 | -2 | -1 | 1
